# Results filed as inconclusive are left out. Calls of active or inactive are those of the source. Rule for the calls, unless noted: active = hit-call score of the fitted dose curve at least 0.9, where 1 is the maximum; inconclusive = response in the unintended direction; inactive = score below 0.9.
# Key:
# [1] = ATG_TCF_b_cat_CIS: Attagene CIS-FACTORIAL HepG2 Assay for human T-Cell-Factor with beta-catenin (TCF/b-cat) (AID 2282965; active = hit-call score of the fitted dose curve at least 0.9, where 1 is the maximum; inactive = score below 0.9); details: HepG2 TCF/beta-catenin cis-reporter transcription, actives raise or lower the signal
# Outline: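 Endogenous TCF/LEF activity read as reporter transcript level via RT-PCR and capillary electrophoresis fluorescence in transfected HepG2, 24 h exposure; gain or loss of signal fitted against DMSO controls.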
# [2] = ATG_TAL_CIS: Attagene CIS-FACTORIAL HepG2 Assay for human TAL Basal Promoter (AID 2282966; active = hit-call score of the fitted dose curve at least 0.9, where 1 is the maximum; inactive = score below 0.9;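 note: background control endpoint measuring basal TAL promoter reporter mRNA not a specific factor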); details: HepG2 Attagene cis-factorial TAL promoter reporter; actives raise or lower the signal
# Outline: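 RT-PCR plus capillary electrophoresis quantifies reporter mRNA induction in transiently transfected HepG2 cells after 24 h chemical treatment. DMSO serves as negative control and baseline for bidirectional fitting.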
# [3] = ATG_VDRE_CIS: Attagene CIS-FACTORIAL HepG2 Assay for human Vitamin D Receptor Element (VDRE) (AID 2282968; active = hit-call score of the fitted dose curve at least 0.9, where 1 is the maximum; inactive = score below 0.9); details: HepG2 VDRE cis-reporter transcription, actives raise or lower the signal
# Outline: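 Reporter mRNA induction, quantified by capillary electrophoresis of fluorescently labelled RT-PCR products, was read 24 h after dosing HepG2 cells carrying transiently transfected cis-regulated reporter units; gain or loss relative to DMSO.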
# [4] = target: Steroid hormone receptor ERR1 (Homo sapiens) (UniProt P11474); experiment: ATG_ERRa_TRANS: Attagene TRANS-FACTORIAL HepG2 Assay for human Estrogen-Related Receptor alpha (ERRa) (AID 2282971); details: HepG2 Attagene TRANS reporter, ERRa transactivation
# Outline: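 Reporter transcripts from ERRa-Gal4 chimera activity measured in transiently transfected human HepG2 cells 24 hours after dosing, using RT-PCR with 6-FAM primer extension, HpaI digestion and capillary electrophoresis; DMSO is baseline.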
# [5] = target: X-box-binding protein 1 (Homo sapiens) (UniProt P17861); experiment: ATG_Xbp1_CIS: Attagene CIS-FACTORIAL HepG2 Assay for human X-box Binding Protein 1 (XBP1) (AID 2282972; active = hit-call score of the fitted dose curve at least 0.9, where 1 is the maximum; inactive = score below 0.9); details: HepG2 XBP1 cis-element reporter, Attagene multiplex; actives raise or lower the signal
# X-box-binding protein 1 (Homo sapiens), sequence (P17861 whole entry, looked up): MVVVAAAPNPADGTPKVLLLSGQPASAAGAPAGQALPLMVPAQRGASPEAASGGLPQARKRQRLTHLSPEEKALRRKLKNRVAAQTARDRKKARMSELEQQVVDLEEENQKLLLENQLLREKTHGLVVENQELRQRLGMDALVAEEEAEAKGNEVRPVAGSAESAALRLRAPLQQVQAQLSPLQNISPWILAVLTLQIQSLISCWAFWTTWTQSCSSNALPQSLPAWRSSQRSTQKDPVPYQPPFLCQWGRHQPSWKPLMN
# Outline: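 HepG2, transient MRTU transfection (cis-promoter driven), 24 h compound exposure. Total RNA → oligo(dT) RT → PCR → 6-FAM labeling → HpaI cut → CE. Bidirectional fit vs DMSO.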
# [6] = ATG_M_19_TRANS: Attagene TRANS-FACTORIAL HepG2 Assay for M19 Transcription Factor (Internal Marker) (AID 2282974); details: HepG2 Attagene TRANS-FACTORIAL M19 internal marker reporter
# Outline: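 Fluorescence of 6-FAM-labelled reporter cDNA fragments, separated by capillary electrophoresis, served as the readout. These derived from HepG2 cells carrying transfected GAL4-UAS reporter units after 24 h dosing, with DMSO as negative control.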
# [7] = target: Estrogen-related receptor gamma (Homo sapiens) (UniProt P62508); experiment: ATG_ERRg_TRANS: Attagene TRANS-FACTORIAL HepG2 Assay for human Estrogen-Related Receptor gamma (ERRg) (AID 2282977); details: HepG2 Attagene TRANS reporter, ERRg transactivation;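 note: hits increase reporter signal over DMSO so potencies reflect activators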
# Estrogen-related receptor gamma (Homo sapiens), sequence (P62508 whole entry, looked up, the tested form may be a part): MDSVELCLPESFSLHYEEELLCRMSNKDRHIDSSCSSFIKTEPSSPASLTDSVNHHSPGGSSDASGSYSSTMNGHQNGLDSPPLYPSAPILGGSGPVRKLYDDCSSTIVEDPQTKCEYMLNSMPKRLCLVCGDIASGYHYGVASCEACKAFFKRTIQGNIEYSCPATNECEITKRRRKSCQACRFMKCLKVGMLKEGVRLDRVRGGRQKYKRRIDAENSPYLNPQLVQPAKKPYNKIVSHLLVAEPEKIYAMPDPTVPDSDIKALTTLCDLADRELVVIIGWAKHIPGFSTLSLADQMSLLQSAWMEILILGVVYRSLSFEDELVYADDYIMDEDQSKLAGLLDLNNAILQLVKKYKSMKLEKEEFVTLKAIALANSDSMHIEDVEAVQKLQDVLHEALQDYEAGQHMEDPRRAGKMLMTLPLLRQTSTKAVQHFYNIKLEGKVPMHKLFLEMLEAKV
# Outline: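 HepG2 cells transiently transfected with multiplexed GAL4-UAS reporter units driven by chimeric NR-Gal4 proteins; 24 h exposure. Reporter mRNA quantified by RT-PCR, fluorescent labelling, HpaI digestion and capillary electrophoresis; gain of signal vs DMSO.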
# [8] = target: Oxysterols receptor LXR-alpha (Homo sapiens) (UniProt Q13133); experiment: ATG_LXRa_TRANS: Attagene TRANS-FACTORIAL HepG2 Assay for human Liver X Receptor alpha (LXRa) (AID 2282980); details: HepG2 Attagene TRANS reporter, LXRa transactivation
# Oxysterols receptor LXR-alpha (Homo sapiens), sequence (Q13133 whole entry, looked up, the tested form may be a part): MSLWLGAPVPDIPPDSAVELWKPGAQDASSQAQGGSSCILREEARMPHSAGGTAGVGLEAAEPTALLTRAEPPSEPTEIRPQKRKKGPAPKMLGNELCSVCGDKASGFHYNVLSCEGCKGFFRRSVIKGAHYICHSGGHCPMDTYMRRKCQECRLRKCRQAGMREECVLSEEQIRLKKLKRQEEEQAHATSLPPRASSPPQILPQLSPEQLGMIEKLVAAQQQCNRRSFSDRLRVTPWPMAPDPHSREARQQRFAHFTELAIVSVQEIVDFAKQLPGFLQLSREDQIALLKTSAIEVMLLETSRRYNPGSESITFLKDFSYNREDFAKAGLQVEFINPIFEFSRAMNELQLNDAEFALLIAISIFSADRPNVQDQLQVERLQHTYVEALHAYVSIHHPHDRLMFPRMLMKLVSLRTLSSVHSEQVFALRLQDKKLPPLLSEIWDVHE
# Outline: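 Chemical-induced reporter mRNA measured by RT-PCR with fluorescent labelling and capillary electrophoresis after 24 h dosing of transiently transfected HepG2 cells expressing exogenous NR-Gal4 chimeras; increases scored against DMSO baseline.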
# [9] = target: Oxysterols receptor LXR-beta (Homo sapiens) (UniProt P55055); experiment: ATG_LXRb_TRANS: Attagene TRANS-FACTORIAL HepG2 Assay for human Liver X Receptor beta (LXRb) (AID 2282981); details: HepG2 Attagene TRANS GAL4-LXRb reporter, mRNA
# Oxysterols receptor LXR-beta (Homo sapiens), sequence (P55055 whole entry, looked up, the tested form may be a part): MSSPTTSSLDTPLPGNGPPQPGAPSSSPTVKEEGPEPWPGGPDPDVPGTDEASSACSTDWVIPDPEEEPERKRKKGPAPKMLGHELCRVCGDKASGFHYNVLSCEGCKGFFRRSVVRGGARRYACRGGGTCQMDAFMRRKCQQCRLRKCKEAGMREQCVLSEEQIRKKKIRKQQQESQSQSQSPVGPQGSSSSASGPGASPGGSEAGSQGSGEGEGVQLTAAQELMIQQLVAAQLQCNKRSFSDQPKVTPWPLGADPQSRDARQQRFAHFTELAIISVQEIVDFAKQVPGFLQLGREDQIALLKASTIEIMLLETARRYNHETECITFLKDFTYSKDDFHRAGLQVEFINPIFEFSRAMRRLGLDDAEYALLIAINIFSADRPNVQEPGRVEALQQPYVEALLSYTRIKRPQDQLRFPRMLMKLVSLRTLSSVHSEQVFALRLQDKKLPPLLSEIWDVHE
# Outline: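 Transient transfection HepG2 (multiplexed RTUs, GAL4-UAS); NR-Gal4 chimera; 24 h exposure; RNA → RT-PCR → 6-FAM primer extension → HpaI → CE; increase vs DMSO.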
# [10] = target: Hepatocyte nuclear factor 4-alpha (Homo sapiens) (UniProt P41235); experiment: ATG_HNF4a_TRANS: Attagene TRANS-FACTORIAL HepG2 Assay for human Hepatocyte Nuclear Factor 4 alpha (HNF4a) (AID 2282982); details: HepG2 HNF4a transactivation reporter, mRNA readout
# Hepatocyte nuclear factor 4-alpha (Homo sapiens), sequence (P41235 whole entry, looked up, the tested form may be a part): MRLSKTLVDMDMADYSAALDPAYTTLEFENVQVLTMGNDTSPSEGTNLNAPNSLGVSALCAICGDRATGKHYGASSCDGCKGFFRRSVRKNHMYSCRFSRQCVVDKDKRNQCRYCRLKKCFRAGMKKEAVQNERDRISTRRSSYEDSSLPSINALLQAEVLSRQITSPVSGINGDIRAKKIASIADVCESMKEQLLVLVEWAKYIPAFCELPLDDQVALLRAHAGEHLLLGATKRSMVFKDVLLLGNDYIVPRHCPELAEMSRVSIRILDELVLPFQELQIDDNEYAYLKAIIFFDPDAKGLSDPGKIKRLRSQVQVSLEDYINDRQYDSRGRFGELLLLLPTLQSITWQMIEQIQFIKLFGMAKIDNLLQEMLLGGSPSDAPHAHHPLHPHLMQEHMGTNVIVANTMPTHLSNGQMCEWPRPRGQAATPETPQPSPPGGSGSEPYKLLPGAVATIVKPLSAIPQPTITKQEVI
# Outline: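 Readout is fluorescent reporter-transcript fragments resolved by capillary electrophoresis after RT-PCR from HepG2 cells dosed for 24 h. Cells carried transfected GAL4-UAS reporter constructs measuring exogenous NR-GAL4 chimera activity; DMSO served as baseline.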
# [11] = ATG_M_06_TRANS: Attagene TRANS-FACTORIAL HepG2 Assay for M06 Transcription Factor (Internal Marker) (AID 2282983); details: HepG2 Attagene TRANS M06 internal marker reporter
# Outline: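 Cells: HepG2, transient multi-reporter transfection. Exposure: 24 h. Detection: RT-PCR, 6-FAM labelling, HpaI digestion (2 h, 37 °C), capillary electrophoresis. Baseline: DMSO.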
# [12] = ATG_M_32_TRANS: Attagene TRANS-FACTORIAL HepG2 Assay for M32 Transcription Factor (Internal Marker) (AID 2282984); details: HepG2 Attagene TRANS M32 internal marker reporter
# Outline: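 Measures reporter mRNA induction in human HepG2 liver cells after 24 h chemical treatment. Transcripts from transiently transfected GAL4-UAS reporter units are amplified, fluorescently labelled and sized by capillary electrophoresis; gain of signal relative to DMSO.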
# [13] = target: Nuclear receptor subfamily 4 group A member 2 (Homo sapiens) (UniProt P43354); experiment: ATG_NURR1_TRANS: Attagene TRANS-FACTORIAL HepG2 Assay for human Nuclear Receptor Related Protein 1 (NURR1) (AID 2282985); details: HepG2 Attagene TRANS reporter, mRNA readout
# Nuclear receptor subfamily 4 group A member 2 (Homo sapiens), sequence (P43354 whole entry, looked up, the tested form may be a part): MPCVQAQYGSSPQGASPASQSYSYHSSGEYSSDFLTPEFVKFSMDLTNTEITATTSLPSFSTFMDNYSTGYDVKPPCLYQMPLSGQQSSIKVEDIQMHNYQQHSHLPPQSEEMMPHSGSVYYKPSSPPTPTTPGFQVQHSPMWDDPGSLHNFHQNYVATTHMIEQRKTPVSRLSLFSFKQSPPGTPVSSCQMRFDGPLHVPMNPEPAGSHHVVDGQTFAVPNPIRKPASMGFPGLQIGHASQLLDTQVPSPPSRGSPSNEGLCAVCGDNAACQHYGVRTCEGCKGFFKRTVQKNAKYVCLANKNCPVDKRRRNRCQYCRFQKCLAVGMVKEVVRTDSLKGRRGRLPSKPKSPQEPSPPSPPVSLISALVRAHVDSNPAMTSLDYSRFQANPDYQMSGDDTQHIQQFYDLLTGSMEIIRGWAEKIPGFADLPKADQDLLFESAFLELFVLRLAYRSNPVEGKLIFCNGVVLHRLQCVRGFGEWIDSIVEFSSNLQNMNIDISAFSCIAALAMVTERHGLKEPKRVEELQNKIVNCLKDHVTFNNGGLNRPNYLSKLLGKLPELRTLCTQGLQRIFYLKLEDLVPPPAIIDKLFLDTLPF
# Outline: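 Transient transfection of HepG2, human liver cells, with multiple GAL4-UAS reporter transcription units. Cells dosed 24 h, RNA isolated, reverse-transcribed, PCR-amplified, FAM-labelled, HpaI-digested, sized by capillary electrophoresis. DMSO served as negative control.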
# [14] = target: Transcriptional activator Myb (Homo sapiens) (UniProt P10242); experiment: ATG_Myb_CIS: Attagene CIS-FACTORIAL HepG2 Assay for human Myeloblastosis (Myb) Proto-Oncogene Transcription Factor (AID 2282986; active = hit-call score of the fitted dose curve at least 0.9, where 1 is the maximum; inactive = score below 0.9); details: HepG2 Attagene CIS-FACTORIAL Myb reporter transcription; actives raise or lower the signal
# Transcriptional activator Myb (Homo sapiens), sequence (P10242 whole entry, looked up): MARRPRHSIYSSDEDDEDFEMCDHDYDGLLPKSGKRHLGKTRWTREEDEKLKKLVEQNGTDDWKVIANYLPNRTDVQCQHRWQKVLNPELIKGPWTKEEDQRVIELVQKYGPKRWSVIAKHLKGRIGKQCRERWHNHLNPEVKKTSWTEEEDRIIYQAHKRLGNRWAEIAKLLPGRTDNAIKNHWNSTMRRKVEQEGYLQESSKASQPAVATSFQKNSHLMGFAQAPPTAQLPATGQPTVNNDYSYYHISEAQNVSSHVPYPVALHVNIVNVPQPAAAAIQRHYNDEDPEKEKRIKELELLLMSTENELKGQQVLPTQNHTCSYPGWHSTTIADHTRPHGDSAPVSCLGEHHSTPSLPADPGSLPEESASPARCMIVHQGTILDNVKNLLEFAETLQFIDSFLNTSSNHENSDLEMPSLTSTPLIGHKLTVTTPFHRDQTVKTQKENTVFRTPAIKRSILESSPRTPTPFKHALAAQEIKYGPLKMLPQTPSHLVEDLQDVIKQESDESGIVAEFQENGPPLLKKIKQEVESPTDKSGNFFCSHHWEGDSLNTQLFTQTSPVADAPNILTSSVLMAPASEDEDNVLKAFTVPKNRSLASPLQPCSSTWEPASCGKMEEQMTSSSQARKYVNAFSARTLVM
# Outline: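 Reporter transcript levels, quantified by fluorescent RT-PCR and capillary electrophoresis, serve as the read-out. Transfected HepG2 cells carrying cis-promoter reporter units are dosed for 24 hours, and curves are fitted bidirectionally against DMSO controls.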
# [15] = target: Estrogen receptor (Homo sapiens) (UniProt P03372); experiment: ATG_ERa_TRANS: Attagene TRANS-FACTORIAL HepG2 Assay for human Estrogen Receptor alpha (ERa) (AID 2282970); details: HepG2 Attagene TRANS ERa GAL4 reporter, mRNA
# Estrogen receptor (Homo sapiens), sequence (P03372 whole entry, looked up, the tested form may be a part): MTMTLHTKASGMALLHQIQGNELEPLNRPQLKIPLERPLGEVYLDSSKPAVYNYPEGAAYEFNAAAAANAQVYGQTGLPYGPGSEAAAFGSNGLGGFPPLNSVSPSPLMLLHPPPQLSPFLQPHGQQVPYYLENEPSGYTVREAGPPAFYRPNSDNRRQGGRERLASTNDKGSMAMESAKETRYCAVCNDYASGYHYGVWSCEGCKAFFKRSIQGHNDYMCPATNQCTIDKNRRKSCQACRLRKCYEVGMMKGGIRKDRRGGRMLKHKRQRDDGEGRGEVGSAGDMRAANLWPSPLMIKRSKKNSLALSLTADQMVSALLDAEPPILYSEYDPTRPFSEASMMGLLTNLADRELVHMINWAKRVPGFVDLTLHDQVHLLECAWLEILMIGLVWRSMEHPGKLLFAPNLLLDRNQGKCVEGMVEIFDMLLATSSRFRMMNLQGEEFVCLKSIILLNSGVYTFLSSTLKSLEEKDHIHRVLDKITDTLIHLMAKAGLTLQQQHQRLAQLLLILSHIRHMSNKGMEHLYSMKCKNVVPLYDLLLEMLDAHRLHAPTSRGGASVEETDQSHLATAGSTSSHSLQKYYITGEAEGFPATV
# Outline: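 Cells: HepG2, transiently transfected. Construct: GAL4-UAS reporter units regulated by exogenous NR-Gal4 chimeras. Time: 24 h. Detection: reporter mRNA by RT-PCR, capillary electrophoresis, fluorescence. Baseline: DMSO, upward fitting.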
# [16] = target: Bile acid receptor (Homo sapiens) (UniProt Q96RI1); experiment: ATG_FXR_TRANS: Attagene TRANS-FACTORIAL HepG2 Assay for Farnesoid X Receptor (FXR) (AID 2282979); details: HepG2 Attagene TRANS FXR-GAL4 reporter transcription;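 note: hits raise reporter mRNA above DMSO so AC50 marks FXR activation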
# Bile acid receptor (Homo sapiens), sequence (Q96RI1 whole entry, looked up, the tested form may be a part): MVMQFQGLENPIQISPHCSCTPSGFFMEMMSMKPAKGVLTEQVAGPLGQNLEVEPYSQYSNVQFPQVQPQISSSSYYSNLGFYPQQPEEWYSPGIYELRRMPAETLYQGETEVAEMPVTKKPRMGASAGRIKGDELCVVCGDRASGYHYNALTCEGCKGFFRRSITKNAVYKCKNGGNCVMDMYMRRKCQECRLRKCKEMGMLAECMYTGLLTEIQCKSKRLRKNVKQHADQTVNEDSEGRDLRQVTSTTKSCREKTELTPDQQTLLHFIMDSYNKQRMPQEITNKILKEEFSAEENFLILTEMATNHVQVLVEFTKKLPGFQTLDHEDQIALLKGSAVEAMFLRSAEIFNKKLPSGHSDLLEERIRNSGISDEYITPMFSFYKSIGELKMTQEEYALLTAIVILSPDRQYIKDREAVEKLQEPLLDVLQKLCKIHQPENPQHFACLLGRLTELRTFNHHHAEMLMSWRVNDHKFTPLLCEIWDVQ
# Outline: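 Reporter transcripts from transfected HepG2 cells were measured 24 h after dosing, using RT-PCR with capillary electrophoresis of 6-FAM-labelled fragments. The read-out reflects activity of exogenous FXR-Gal4 chimera on GAL4-UAS units, with induction relative to DMSO.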
# [17] = target: Glucocorticoid receptor (Homo sapiens) (UniProt P04150); experiment: ATG_GR_TRANS: Attagene TRANS-FACTORIAL HepG2 Assay for human Glucocorticoid Receptor (GR) (AID 2282978); details: HepG2 Attagene TRANS GR reporter, mRNA transcription;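 note: activators score as hits since higher reporter transcript over DMSO is fitted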
# Outline: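 Fluorescent capillary-electrophoresis quantitation of reporter mRNA is the readout, taken 24 h after dosing human HepG2 cells carrying transiently transfected GAL4-UAS reporter units activated by chimeric NR-GAL4 fusions; activity scored as induction over DMSO.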
# [18] = target: Nuclear receptor subfamily 1 group I member 3 (Homo sapiens) (UniProt Q14994); experiment: ATG_CAR_TRANS: Attagene TRANS-FACTORIAL HepG2 Assay for human Constitutive Androstane Receptor (CAR) (AID 2282969); details: HepG2 Attagene TRANS-FACTORIAL CAR reporter;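 note: activators raise reporter mRNA above DMSO so AC50 marks induction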
# Nuclear receptor subfamily 1 group I member 3 (Homo sapiens), sequence (Q14994 whole entry, looked up, the tested form may be a part): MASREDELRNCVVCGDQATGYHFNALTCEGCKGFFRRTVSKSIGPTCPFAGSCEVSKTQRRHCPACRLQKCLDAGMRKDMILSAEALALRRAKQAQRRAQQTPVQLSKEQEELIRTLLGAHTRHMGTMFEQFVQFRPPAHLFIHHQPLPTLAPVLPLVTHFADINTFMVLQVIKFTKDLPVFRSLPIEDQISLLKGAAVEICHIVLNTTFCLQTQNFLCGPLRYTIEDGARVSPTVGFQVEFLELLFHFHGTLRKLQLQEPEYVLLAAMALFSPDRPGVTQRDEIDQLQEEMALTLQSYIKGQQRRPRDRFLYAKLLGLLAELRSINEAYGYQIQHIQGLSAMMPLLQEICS
# Outline: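 Readout is reporter mRNA induction, quantified by fluorescent primer extension and capillary electrophoresis after RT-PCR. Cells were HepG2 transiently carrying chimeric NR-Gal4 constructs with GAL4-UAS reporters, treated for 24 h; activity scored upward from DMSO.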
# [19] = ATG_TGFb_CIS: Attagene CIS-FACTORIAL HepG2 Assay for human Transforming Growth Factor (TGF) (AID 2282967; active = hit-call score of the fitted dose curve at least 0.9, where 1 is the maximum; inactive = score below 0.9); details: HepG2 Attagene CIS TGFb reporter, mRNA transcription; actives raise or lower the signal
# Outline: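 Readout: fluorescently labeled reporter cDNA fragments resolved by capillary electrophoresis after RT-PCR. Transfected HepG2 cells dosed for 24 h; endogenous TF activity at TGFB1-linked cis element; gain or loss fitted relative to DMSO.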
# [20] = ATG_GAL4_TRANS: Attagene TRANS-FACTORIAL HepG2 Assay for GAL4 (Internal Marker) (AID 2282976); details: HepG2 Attagene TRANS GAL4 internal marker reporter
# Outline: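 In transfected human HepG2 liver cells dosed 24 h, GAL4 reporter mRNA serves as a baseline marker. Detection by RT-PCR with fluorescent capillary electrophoresis, activity fitted upward relative to DMSO.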
structure (smiles),measurement,setting,value
COc1cc(/C=C/C(=O)CC(=O)/C=C/c2ccc(O)c(OC)c2)ccc1O,AC50,[1],27.4 µM (active)
same,outcome,[2],inactive
same,AC50,[3],33.4 µM (active)
same,outcome,[4],inactive
same,AC50,[5],33.4 µM (active)
same,outcome,[6],inactive
same,outcome,[7],inactive
same,outcome,[8],inactive
same,outcome,[9],inactive
same,outcome,[10],inactive
same,outcome,[11],inactive
same,outcome,[12],inactive
same,outcome,[13],inactive
same,outcome,[14],inactive
Cc1ccccc1Cl,outcome,[1],inactive
same,outcome,[2],inactive
same,outcome,[3],inactive
same,outcome,[15],inactive
same,outcome,[5],inactive
same,outcome,[16],inactive
same,outcome,[8],inactive
same,outcome,[9],inactive
same,outcome,[11],inactive
same,outcome,[14],inactive
COc1cc(-c2nc(NC(=O)c3cc4cc(C)cc(C)c4n3CC(=O)O)sc2CCC2CCCCC2)c(OC)cc1Cl,AC50,[1],5.17 µM (active)
same,AC50,[2],100 µM (active)
same,AC50,[3],7.46 µM (active)
same,outcome,[15],inactive
same,AC50,[5],21.7 µM (active)
same,outcome,[6],inactive
same,outcome,[17],inactive
same,outcome,[16],inactive
same,outcome,[8],inactive
same,outcome,[9],inactive
same,outcome,[10],inactive
same,outcome,[11],inactive
same,outcome,[12],inactive
same,outcome,[13],inactive
same,AC50,[14],24.2 µM (active)
C[C@]12C=CC(=O)C=C1CC[C@@H]1[C@@H]2C(=O)C[C@@]2(C)[C@H]1CC[C@]2(O)C(=O)CO,outcome,[1],inactive
same,outcome,[2],inactive
same,outcome,[3],inactive
same,outcome,[5],inactive
same,outcome,[9],inactive
same,outcome,[11],inactive
same,outcome,[14],inactive
C[Si]1(C)O[Si](C)(C)O[Si](C)(C)O[Si](C)(C)O1,outcome,[1],inactive
same,outcome,[2],inactive
same,outcome,[3],inactive
same,outcome,[18],inactive
same,outcome,[5],inactive
same,outcome,[6],inactive
same,outcome,[16],inactive
same,outcome,[12],inactive
same,outcome,[13],inactive
same,outcome,[14],inactive
CCCCCCCCCCCCCCCC,outcome,[1],inactive
same,outcome,[2],inactive
same,outcome,[15],inactive
same,outcome,[5],inactive
same,outcome,[7],inactive
same,outcome,[8],inactive
same,outcome,[9],inactive
same,outcome,[10],inactive
same,outcome,[11],inactive
same,outcome,[12],inactive
same,outcome,[14],inactive
COc1ccc(C)cc1N,outcome,[1],inactive
same,outcome,[19],inactive
same,outcome,[3],inactive
same,outcome,[18],inactive
same,outcome,[5],inactive
same,outcome,[6],inactive
same,outcome,[20],inactive
same,outcome,[17],inactive
same,outcome,[8],inactive
same,outcome,[9],inactive
same,outcome,[11],inactive
same,outcome,[13],inactive
same,outcome,[14],inactive
C=CCOC(=O)c1ccccc1C(=O)OCC=C,outcome,[1],inactive
same,outcome,[2],inactive
same,AC50,[15],76.7 µM (active)
same,outcome,[5],inactive
same,outcome,[6],inactive
same,outcome,[20],inactive
same,outcome,[16],inactive
same,AC50,[8],25.1 µM (active)
same,outcome,[9],inactive
same,outcome,[11],inactive
same,outcome,[13],inactive
same,outcome,[14],inactive
Cc1cccc([N+](=O)[O-])c1C,outcome,[1],inactive
same,outcome,[19],inactive
same,outcome,[3],inactive
same,outcome,[18],inactive
same,outcome,[5],inactive
same,outcome,[20],inactive
same,outcome,[11],inactive
same,outcome,[12],inactive
same,outcome,[13],inactive
same,outcome,[14],inactive
CC(CO)OC(C)CO (centres undefined) (tested in a mixture with another compound),outcome,[1],inactive
same,outcome,[2],inactive
same,outcome,[3],inactive
same,outcome,[15],inactive
same,outcome,[5],inactive
same,outcome,[16],inactive
same,outcome,[11],inactive
same,outcome,[12],inactive
same,outcome,[14],inactive
Cc1ccc(C)c(O)c1C,outcome,[1],inactive
same,outcome,[19],inactive
same,outcome,[3],inactive
same,outcome,[18],inactive
same,outcome,[5],inactive
same,outcome,[10],inactive
same,outcome,[11],inactive
same,outcome,[14],inactive

# Source: PubChem BioAssay (EPA / NIEHS)
